# Reference: publication PMC7862700, “An all-to-all approach to the identification of sequence-specific readers for epigenetic DNA modifications on cytosine”
# Key:
# Assay in all cases: DAPPL (digital affinity profiling via proximity ligation, sequencing); 10 mM Tris-HCl pH 7.5, 50 mM NaCl, 1 mM DTT, 4% glycerol, room temperature, 30 min; GST-TFs on glutathione beads, 16-mer random dsDNA library, 0.1% formaldehyde crosslink after washing; high values mean tight binding
# FLI1 = molecular target: T1, FLI1 (Homo sapiens, UniProt Q01543 1-452); conditions: protein: recombinant; tags: N-terminal GST; dsDNA, one strand shown
# T1 sequence: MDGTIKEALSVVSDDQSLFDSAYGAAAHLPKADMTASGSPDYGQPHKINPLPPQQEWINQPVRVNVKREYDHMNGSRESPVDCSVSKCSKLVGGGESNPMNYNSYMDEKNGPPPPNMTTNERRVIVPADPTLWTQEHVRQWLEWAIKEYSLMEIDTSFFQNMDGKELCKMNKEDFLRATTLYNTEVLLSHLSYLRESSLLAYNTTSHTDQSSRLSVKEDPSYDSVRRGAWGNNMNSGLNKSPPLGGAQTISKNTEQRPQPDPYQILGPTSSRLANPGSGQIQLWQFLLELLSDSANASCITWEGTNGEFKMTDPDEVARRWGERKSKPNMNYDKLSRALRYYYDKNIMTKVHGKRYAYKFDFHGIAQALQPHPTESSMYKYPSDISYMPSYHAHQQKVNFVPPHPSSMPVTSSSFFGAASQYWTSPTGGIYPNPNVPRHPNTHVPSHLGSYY
# Method in brief: (§1)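 Beads coated with glutathione captured GST-fused human transcription factors that had been expressed in yeast, and the factors were then given DNA barcodes and pooled with a tag-only sample. The pools were incubated with 200 nmole of a random double-stranded 16-mer DNA library in Tris/NaCl/DTT/glycerol buffer for 30 min at room temperature, washed, crosslinked with 0.1% formaldehyde and proximity-ligated with BsaI/T4 ligase at 37 °C for 1 h. PCR amplification and Illumina NextSeq500 sequencing came last. Binding signal is each hexamer's read frequency for a factor divided by its frequency for the tag-only sample.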
# ELK1 = molecular target: T2, ELK1 (Homo sapiens, UniProt P19419 1-428); conditions: protein: recombinant; tags: N-terminal GST; dsDNA, one strand shown
# T2 sequence: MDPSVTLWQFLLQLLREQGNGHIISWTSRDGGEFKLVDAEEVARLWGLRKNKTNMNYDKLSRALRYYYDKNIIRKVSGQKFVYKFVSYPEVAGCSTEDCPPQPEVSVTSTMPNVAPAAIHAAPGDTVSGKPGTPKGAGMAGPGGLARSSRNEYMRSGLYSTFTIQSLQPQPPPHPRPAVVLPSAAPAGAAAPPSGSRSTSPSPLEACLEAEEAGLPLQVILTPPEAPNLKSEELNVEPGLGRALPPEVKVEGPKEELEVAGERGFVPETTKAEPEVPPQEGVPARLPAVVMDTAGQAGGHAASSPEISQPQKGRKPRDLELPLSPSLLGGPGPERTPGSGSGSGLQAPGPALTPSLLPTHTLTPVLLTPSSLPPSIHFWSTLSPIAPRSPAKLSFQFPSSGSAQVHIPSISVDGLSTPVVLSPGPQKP
# Method in brief: as §1
# GABPA = molecular target: T3, GABPA (Homo sapiens, UniProt Q06546 1-454); conditions: protein: recombinant; tags: N-terminal GST; dsDNA, one strand shown
# T3 sequence: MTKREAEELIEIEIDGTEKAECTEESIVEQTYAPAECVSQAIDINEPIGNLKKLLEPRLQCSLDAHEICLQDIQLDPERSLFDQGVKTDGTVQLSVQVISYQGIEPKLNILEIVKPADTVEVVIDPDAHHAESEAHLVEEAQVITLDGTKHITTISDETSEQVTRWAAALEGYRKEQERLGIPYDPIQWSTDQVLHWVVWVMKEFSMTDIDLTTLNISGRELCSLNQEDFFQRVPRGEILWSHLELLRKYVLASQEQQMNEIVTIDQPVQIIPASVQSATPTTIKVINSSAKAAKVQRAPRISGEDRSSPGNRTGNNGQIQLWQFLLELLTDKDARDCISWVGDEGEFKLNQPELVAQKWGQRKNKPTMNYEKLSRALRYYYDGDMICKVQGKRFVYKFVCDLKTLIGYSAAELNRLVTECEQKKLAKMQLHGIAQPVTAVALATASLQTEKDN
# Method in brief: as §1
# ERG = molecular target: T4, ERG (Homo sapiens, UniProt P11308 1-479); conditions: protein: recombinant; tags: N-terminal GST; dsDNA, one strand shown
# T4 sequence: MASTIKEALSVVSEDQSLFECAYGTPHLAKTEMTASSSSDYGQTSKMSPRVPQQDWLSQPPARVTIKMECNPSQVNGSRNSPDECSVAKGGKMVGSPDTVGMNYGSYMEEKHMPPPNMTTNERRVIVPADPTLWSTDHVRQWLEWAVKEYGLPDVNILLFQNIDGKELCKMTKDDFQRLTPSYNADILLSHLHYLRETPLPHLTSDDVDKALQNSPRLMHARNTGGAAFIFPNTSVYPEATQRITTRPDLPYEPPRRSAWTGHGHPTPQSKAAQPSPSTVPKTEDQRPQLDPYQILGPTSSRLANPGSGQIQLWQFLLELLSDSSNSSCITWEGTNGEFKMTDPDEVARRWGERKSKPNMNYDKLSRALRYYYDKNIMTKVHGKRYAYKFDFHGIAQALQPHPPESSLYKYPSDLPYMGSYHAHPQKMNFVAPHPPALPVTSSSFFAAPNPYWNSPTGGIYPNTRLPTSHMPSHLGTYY
# Method in brief: as §1
# ELF1 = ELF1 (Homo sapiens, UniProt P32519 1-619); conditions: protein: recombinant; tags: N-terminal GST; dsDNA, one strand shown
# ELF1, sequence (P32519 whole entry): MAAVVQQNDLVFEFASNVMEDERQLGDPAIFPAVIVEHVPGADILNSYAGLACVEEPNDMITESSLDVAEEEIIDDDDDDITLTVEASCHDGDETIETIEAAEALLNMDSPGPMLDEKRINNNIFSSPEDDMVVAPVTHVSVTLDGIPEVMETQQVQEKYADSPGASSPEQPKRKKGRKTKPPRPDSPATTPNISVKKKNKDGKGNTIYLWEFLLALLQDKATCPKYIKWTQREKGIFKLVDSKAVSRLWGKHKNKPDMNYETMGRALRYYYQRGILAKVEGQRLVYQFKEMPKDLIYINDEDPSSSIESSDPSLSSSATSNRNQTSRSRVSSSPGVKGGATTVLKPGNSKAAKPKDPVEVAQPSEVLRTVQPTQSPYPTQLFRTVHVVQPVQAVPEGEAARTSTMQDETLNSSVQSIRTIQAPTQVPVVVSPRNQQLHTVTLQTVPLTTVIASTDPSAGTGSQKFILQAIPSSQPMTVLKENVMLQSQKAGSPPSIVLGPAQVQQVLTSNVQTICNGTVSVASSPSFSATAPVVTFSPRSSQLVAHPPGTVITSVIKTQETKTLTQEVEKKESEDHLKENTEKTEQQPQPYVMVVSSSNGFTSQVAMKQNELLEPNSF
# Method in brief: as §1
# EHF = molecular target: T5, EHF (Homo sapiens, UniProt Q9NZC4 1-300); conditions: protein: recombinant; tags: N-terminal GST; dsDNA, one strand shown
# T5 sequence: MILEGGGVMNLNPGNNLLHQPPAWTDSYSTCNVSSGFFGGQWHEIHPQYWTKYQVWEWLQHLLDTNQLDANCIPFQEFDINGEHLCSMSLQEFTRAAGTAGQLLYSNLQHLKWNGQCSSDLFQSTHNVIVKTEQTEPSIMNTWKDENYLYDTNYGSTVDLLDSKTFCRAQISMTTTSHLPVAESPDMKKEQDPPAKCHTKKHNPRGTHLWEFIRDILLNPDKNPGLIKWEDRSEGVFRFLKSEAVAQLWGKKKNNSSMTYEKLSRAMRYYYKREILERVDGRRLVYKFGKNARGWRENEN
# Method in brief: as §1
# SPI1 = SPI1 (Homo sapiens, UniProt P17947 1-270); conditions: protein: recombinant; tags: N-terminal GST; dsDNA, one strand shown
# Method in brief: as §1
# SPIB = SPIB (Homo sapiens, UniProt Q01892 1-262); conditions: protein: recombinant; tags: N-terminal GST; dsDNA, one strand shown
# SPIB, sequence (Q01892 whole entry): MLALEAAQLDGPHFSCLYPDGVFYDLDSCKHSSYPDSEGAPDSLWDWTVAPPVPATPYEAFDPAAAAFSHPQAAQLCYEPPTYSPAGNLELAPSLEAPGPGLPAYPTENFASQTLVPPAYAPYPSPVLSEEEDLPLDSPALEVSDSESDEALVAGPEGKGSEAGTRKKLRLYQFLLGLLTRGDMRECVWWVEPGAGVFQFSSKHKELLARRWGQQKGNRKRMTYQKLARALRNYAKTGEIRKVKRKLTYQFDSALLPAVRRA
# Method in brief: as §1
# ELK3 = molecular target: T6, ELK3 (Homo sapiens, UniProt P41970 1-407); conditions: protein: recombinant; tags: N-terminal GST; dsDNA, one strand shown
# T6 sequence: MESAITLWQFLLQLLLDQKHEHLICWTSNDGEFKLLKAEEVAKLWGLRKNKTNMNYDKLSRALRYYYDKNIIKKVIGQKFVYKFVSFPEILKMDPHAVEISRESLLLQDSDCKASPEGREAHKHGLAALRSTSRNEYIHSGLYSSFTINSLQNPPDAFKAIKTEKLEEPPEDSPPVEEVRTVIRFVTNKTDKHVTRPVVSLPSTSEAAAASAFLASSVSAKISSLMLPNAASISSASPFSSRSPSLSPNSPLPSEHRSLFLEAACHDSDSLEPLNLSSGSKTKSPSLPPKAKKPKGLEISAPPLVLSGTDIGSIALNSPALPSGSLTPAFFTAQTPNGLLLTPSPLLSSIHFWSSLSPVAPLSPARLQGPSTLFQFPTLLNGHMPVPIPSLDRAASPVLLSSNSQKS
# Method in brief: as §1
# FEV = molecular target: T7, FEV (Homo sapiens, UniProt Q99581 1-238); conditions: protein: recombinant; tags: N-terminal GST; dsDNA, one strand shown
# T7 sequence: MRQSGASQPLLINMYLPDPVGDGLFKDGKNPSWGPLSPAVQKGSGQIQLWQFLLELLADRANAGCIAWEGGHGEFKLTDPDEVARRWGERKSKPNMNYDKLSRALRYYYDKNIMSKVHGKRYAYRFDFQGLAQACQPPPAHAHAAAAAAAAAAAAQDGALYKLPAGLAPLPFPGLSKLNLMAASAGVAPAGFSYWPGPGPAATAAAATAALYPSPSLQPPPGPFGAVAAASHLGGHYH
# Method in brief: as §1
# ETV5 = ETV5 (Homo sapiens, UniProt P41161 1-510); conditions: protein: recombinant; tags: N-terminal GST; dsDNA, one strand shown
# ETV5, sequence (P41161 whole entry): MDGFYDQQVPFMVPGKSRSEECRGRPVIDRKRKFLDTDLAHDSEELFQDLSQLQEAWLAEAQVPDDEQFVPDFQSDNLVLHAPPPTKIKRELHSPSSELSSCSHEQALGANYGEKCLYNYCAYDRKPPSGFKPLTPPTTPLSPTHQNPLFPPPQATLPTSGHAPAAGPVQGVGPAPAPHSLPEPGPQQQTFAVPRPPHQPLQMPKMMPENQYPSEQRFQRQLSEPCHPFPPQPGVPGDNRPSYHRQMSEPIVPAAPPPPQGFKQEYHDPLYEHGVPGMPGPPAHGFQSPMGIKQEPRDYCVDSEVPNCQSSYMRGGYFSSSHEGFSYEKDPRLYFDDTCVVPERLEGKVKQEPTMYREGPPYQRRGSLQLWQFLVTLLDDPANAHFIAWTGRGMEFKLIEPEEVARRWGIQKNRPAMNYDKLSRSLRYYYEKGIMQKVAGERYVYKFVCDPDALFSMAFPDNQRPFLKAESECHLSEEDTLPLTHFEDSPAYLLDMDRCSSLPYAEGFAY
# Method in brief: as §1
# HSF1 = HSF1 (Homo sapiens, UniProt Q00613 1-529); conditions: protein: recombinant; tags: N-terminal GST; chain copies: 3; dsDNA, one strand shown
# HSF1, sequence (Q00613 whole entry): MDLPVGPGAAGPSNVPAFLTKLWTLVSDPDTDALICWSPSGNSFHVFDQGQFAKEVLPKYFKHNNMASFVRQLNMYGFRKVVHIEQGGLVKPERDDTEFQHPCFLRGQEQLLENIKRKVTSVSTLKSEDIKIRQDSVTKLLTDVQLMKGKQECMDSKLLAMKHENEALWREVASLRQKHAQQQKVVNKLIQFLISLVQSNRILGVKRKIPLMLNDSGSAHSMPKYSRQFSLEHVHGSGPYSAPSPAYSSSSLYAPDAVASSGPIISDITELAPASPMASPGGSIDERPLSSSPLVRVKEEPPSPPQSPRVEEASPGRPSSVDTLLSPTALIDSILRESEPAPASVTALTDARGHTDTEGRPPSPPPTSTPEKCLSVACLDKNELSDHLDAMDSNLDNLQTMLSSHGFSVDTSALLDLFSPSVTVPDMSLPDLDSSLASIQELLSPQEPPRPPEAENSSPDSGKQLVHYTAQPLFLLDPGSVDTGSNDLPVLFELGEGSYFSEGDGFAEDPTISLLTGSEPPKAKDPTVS
# Method in brief: as §1
# SPIC = molecular target: T8, SPIC (Homo sapiens, UniProt Q8N5J4 1-248); conditions: protein: recombinant; tags: N-terminal GST; dsDNA, one strand shown
# T8 sequence: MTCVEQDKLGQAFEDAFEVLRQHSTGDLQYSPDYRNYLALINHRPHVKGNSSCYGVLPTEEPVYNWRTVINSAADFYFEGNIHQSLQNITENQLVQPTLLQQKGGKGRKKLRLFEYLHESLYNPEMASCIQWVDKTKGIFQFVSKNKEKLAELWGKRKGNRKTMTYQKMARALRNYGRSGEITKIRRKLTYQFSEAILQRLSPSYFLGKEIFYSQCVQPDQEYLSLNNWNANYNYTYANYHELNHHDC
# Method in brief: as §1
# ELF4 = ELF4 (Homo sapiens, UniProt Q99607 1-663); conditions: protein: recombinant; tags: N-terminal GST; dsDNA, one strand shown
# ELF4, sequence (Q99607 whole entry): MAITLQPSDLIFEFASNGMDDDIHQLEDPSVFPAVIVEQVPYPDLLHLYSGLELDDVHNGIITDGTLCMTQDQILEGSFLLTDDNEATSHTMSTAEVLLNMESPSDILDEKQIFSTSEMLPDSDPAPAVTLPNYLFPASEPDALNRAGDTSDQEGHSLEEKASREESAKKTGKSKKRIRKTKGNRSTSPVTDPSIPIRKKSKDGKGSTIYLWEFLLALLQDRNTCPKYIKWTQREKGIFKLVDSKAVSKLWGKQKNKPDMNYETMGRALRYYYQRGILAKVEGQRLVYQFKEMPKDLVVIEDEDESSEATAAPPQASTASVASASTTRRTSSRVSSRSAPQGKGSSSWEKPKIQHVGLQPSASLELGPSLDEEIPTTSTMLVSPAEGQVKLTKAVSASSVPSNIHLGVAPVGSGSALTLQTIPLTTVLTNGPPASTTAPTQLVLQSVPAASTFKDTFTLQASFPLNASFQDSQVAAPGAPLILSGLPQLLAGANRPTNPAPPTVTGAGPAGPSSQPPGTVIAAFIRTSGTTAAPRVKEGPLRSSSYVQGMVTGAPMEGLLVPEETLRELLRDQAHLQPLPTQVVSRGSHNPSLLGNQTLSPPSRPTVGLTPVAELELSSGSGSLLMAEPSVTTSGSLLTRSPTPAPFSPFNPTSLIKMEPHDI
# Method in brief: as §1
# ELK4 = molecular target: T9, ELK4 (Homo sapiens, UniProt P28324-2 1-405); conditions: protein: recombinant; tags: N-terminal GST; dsDNA, one strand shown
# T9 sequence: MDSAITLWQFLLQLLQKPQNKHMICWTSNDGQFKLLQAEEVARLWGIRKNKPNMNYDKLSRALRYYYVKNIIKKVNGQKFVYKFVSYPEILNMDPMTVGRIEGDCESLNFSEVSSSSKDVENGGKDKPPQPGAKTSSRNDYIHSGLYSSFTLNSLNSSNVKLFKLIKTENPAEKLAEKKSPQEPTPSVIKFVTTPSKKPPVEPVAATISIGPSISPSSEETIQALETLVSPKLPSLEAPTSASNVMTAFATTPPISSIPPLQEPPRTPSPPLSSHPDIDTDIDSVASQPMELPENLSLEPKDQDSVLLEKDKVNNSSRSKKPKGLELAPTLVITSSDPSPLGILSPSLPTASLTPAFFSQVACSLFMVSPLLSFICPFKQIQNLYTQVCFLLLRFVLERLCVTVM
# Method in brief: as §1
# ETV2 = molecular target: T10, ETV2 (Homo sapiens, UniProt O00321 1-342); conditions: protein: recombinant; tags: N-terminal GST; dsDNA, one strand shown
# T10 sequence: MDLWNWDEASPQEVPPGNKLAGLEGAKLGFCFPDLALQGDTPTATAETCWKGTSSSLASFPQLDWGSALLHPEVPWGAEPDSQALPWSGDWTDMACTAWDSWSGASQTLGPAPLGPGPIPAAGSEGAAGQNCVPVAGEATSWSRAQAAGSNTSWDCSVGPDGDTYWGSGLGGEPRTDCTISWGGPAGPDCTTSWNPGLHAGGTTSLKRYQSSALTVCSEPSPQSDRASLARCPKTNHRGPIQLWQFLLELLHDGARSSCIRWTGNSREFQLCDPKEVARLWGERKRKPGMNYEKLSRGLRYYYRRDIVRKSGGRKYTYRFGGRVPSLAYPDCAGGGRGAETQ
# Method in brief: as §1
# ELF3 = molecular target: T11, ELF3 (Homo sapiens, UniProt P78545 1-371); conditions: protein: recombinant; tags: N-terminal GST; dsDNA, one strand shown
# T11 sequence: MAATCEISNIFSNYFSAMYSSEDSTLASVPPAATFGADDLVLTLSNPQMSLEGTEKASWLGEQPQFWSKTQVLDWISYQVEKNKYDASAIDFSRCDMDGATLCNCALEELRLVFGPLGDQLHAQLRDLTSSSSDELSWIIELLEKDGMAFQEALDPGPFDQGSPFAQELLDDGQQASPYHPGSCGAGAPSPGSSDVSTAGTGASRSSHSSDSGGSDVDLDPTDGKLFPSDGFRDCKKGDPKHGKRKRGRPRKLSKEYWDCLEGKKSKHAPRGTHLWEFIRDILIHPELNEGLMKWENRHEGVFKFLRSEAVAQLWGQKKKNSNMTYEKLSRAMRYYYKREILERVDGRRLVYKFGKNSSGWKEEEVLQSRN
# Method in brief: as §1
# CRX = CRX (Homo sapiens, UniProt O43186 1-299); conditions: protein: recombinant; tags: N-terminal GST; dsDNA, one strand shown
# CRX, sequence (O43186 whole entry): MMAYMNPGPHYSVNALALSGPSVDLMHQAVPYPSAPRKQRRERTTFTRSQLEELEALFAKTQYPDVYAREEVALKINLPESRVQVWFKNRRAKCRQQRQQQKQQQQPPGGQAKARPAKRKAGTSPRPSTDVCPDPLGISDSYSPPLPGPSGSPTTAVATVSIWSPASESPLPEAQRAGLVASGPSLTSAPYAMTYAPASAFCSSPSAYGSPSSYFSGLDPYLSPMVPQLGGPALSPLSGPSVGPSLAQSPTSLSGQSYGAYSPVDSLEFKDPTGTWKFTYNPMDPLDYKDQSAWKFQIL
# Method in brief: as §1
# ETV1 = ETV1 (Homo sapiens, UniProt P50549 1-477); conditions: protein: recombinant; tags: N-terminal GST; dsDNA, one strand shown
# ETV1, sequence (P50549 whole entry): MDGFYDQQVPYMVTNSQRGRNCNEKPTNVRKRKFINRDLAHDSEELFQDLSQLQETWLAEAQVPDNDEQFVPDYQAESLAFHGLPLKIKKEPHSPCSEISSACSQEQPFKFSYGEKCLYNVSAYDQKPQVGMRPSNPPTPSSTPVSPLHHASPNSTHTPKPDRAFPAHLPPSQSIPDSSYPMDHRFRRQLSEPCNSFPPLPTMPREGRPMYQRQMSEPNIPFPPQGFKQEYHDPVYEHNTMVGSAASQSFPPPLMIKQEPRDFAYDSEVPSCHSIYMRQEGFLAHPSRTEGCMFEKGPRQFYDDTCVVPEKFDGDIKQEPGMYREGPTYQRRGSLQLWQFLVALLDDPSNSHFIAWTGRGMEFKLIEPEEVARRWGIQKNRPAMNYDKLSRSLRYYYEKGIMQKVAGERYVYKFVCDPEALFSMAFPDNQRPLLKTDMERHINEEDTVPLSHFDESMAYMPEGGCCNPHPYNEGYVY
# Method in brief: as §1
sequence,measurement,setting,value
AATAGT,binding signal,FLI1,"1.21 fold enrichment (6-mer frequency, TF over GST control)"
same,binding signal,ELK1,"1.2 fold enrichment (6-mer frequency, TF over GST control)"
same,binding signal,GABPA,"1.2 fold enrichment (6-mer frequency, TF over GST control)"
same,binding signal,ERG,"1.31 fold enrichment (6-mer frequency, TF over GST control)"
same,binding signal,ELF1,"1.19 fold enrichment (6-mer frequency, TF over GST control)"
same,binding signal,EHF,"1.23 fold enrichment (6-mer frequency, TF over GST control)"
same,binding signal,SPI1,"1.17 fold enrichment (6-mer frequency, TF over GST control)"
same,binding signal,SPIB,"1.22 fold enrichment (6-mer frequency, TF over GST control)"
same,binding signal,ELK3,"1.11 fold enrichment (6-mer frequency, TF over GST control)"
same,binding signal,FEV,"1.19 fold enrichment (6-mer frequency, TF over GST control)"
same,binding signal,ETV5,"1.27 fold enrichment (6-mer frequency, TF over GST control)"
same,binding signal,HSF1,"1.21 fold enrichment (6-mer frequency, TF over GST control)"
same,binding signal,SPIC,"1.28 fold enrichment (6-mer frequency, TF over GST control)"
same,binding signal,ELF4,"1.18 fold enrichment (6-mer frequency, TF over GST control)"
same,binding signal,ELK4,"1.46 fold enrichment (6-mer frequency, TF over GST control)"
same,binding signal,ETV2,"1.17 fold enrichment (6-mer frequency, TF over GST control)"
same,binding signal,ELF3,"1.26 fold enrichment (6-mer frequency, TF over GST control)"
same,binding signal,CRX,"1.19 fold enrichment (6-mer frequency, TF over GST control)"
same,binding signal,ETV1,"1.17 fold enrichment (6-mer frequency, TF over GST control)"
